PubChem BioAssay (EPA / NIEHS)
Calls of active or inactive are those of the source. How the source made its calls: active means hit-call score of the fitted dose curve at least 0.9, where 1 is the maximum; inactive means score below 0.9.

Tests used:
Details in all cases: mRNA level, 48 h; actives raise or lower the signal
[1] = read-out: Heat shock 70 kDa protein 1 (HSPA1A), gene 3303; test: LTEA_HepaRG_HSPA1A: Life Technologies and Expression Analysis (LTEA) Assay for Heat shock 70 kDa protein 1 (HSPA1A) using HepaRG (AID 2283502)
In short: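 HSPA1A induction in human HepaRG liver cells is measured after 48 h of chemical treatment (100 uM maximum, 0.5% DMSO vehicle). Expression comes from qRT-PCR normalized to endogenous controls.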

[2] = read-out: Hypoxia-inducible factor 1-alpha (Homo sapiens) (UniProt Q16665); test: LTEA_HepaRG_HIF1A: Life Technologies and Expression Analysis (LTEA) Assay for Hypoxia-inducible factor 1 (HIF1A) Trancription factor using HepaRG (AID 2283503)
In short: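 HepaRG, 48 h exposure, 8-pt half-log series from 100 uM, 0.5% DMSO vehicle, duplicates. Readout: HIF1A transcript by qRT-PCR (Fluidigm array), housekeeping-normalised. Bidirectional curve fit vs DMSO baseline.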

[3] = read-out: 3-Hydroxy-3-Methylglutaryl-CoA Synthase 2 (HMGCS2), HMGCS2 (gene 3158); test: LTEA_HepaRG_HMGCS2: Life Technologies and Expression Analysis (LTEA) Assay for 3-Hydroxy-3-Methylglutaryl-CoA Synthase 2 (HMGCS2) using HepaRG (AID 2283504)
In short: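 HepaRG, plated 48 h then switched to serum-free induction media; cmpd 8-pt, max 100 uM, 1/2-log, 0.5% DMSO, n=2, 48 h. HMGCS2 mRNA by Fluidigm TaqMan qRT-PCR, ACTB/GAPDH/POLR2A norm; bidirectional fit vs DMSO.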

[4] = read-out: HGF (gene 3082); test: LTEA_HepaRG_HGF: Life Technologies and Expression Analysis (LTEA) Assay for Hepatocyte Growth Facto (HGF) using HepaRG (AID 2283505)
In short: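 Read-out is HGF transcript level by qRT-PCR, normalized to three housekeeping genes, fitted bidirectionally against 0.5% DMSO vehicle. Human HepaRG cells received test chemicals for 48 h at up to 100 uM.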

[5] = read-out: Insulin Like Growth Factor 1 (IGF1), IGF1 (gene 3479); test: LTEA_HepaRG_IGF1: Life Technologies and Expression Analysis (LTEA) Assay for Insulin Like Growth Factor 1 (IGF1) using HepaRG (AID 2283506)
In short: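 Using human HepaRG liver cells, IGF1 transcript induction or suppression is measured 48 h after dosing across eight concentrations capped at 100 uM. Values derive from bidirectional concentration-response fitting with DMSO as baseline.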

[6] = read-out: Intercellular Adhesion Molecule 1 (ICAM1), ICAM1 (gene 3383); test: LTEA_HepaRG_ICAM1: Life Technologies and Expression Analysis (LTEA) Assay for Intercellular Adhesion Molecule 1 (ICAM1) using HepaRG (AID 2283507)
In short: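 Readout is qRT-PCR mRNA level, normalized to three housekeeping genes and fitted bidirectionally against 0.5% DMSO vehicle. Human HepaRG cultures received compound for 48 h, top concentration 100 uM with half-log dilutions.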

[7] = read-out: Insulin-like growth factor-binding protein 1 (IGFBP1), IGFBP1 (gene 3484); test: LTEA_HepaRG_IGFBP1: Life Technologies and Expression Analysis (LTEA) Assay for Insulin-like growth factor-binding protein 1 (IGFBP1) using HepaRG (AID 2283508)
In short: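 Thawed HepaRG cells are plated for 48 h, switched to serum-free induction medium, then dosed in duplicate for another 48 h (100 uM top, half-log steps). Lysates in RLT go to qRT-PCR, and gain or loss of signal is fitted relative to vehicle.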

[8] = read-out: Interleukin 6 (IL6), IL6 (gene 3569); test: LTEA_HepaRG_IL6: Life Technologies and Expression Analysis (LTEA) Assay for Interleukin 6 (IL6) using HepaRG (AID 2283509)
In short: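 Differentiated human HepaRG cells, plated 48 h then switched to serum-free induction medium, were exposed in duplicate for 48 h to eight half-log concentrations up to 100 uM in 0.5% DMSO. IL6 mRNA measured by qRT-PCR, normalized to ACTB/GAPDH/POLR2A.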

[9] = read-out: Interleukin 6 Receptor (IL6R), IL6R (gene 3570); test: LTEA_HepaRG_IL6R: Life Technologies and Expression Analysis (LTEA) Assay for Interleukin 6 Receptor (IL6R) using HepaRG (AID 2283510);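 on AC50: TaqMan qRT-PCR signal normalized to ACTB GAPDH and POLR2A housekeeping genes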
In short: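 Concentration-response in human liver HepaRG cells: eight concentrations from 100 uM downward by half-logs, 48 h exposure, 0.5% DMSO vehicle. IL6R mRNA change measured by qRT-PCR and fitted in both directions relative to vehicle.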

[10] = read-out: Potassium channel subfamily K member 1 (KCNK1), KCNK1 (gene 3775); test: LTEA_HepaRG_KCNK1: Life Technologies and Expression Analysis (LTEA) Assay for Potassium channel subfamily K member 1 (KCNK1) using HepaRG (AID 2283511)
In short: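 Differentiated human HepaRG cells in serum-free induction medium were exposed in duplicate for 48 h to 8 half-log concentrations up to 100 uM in 0.5% DMSO. KCNK1 mRNA was measured by TaqMan qRT-PCR, normalized to ACTB, GAPDH and POLR2A, and fitted bidirectionally versus DMSO.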

[11] = read-out: Keratin 19 (KRT19), KRT19 (gene 3880); test: LTEA_HepaRG_KRT19: Life Technologies and Expression Analysis (LTEA) Assay for Keratin 19 (KRT19) using HepaRG (AID 2283512)
In short: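 KRT19 transcript levels, measured by Fluidigm qRT-PCR against three housekeeping genes, are fitted for gain or loss of signal relative to DMSO. Human HepaRG cells receive test chemicals (top 100 uM, half-log steps, 0.5% DMSO) for 48 hours.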

[12] = read-out: JUN Transcription Factor, JUN (gene 3725); test: LTEA_HepaRG_JUN: Life Technologies and Expression Analysis (LTEA) Assay for JUN Transcription Factor using HepaRG (AID 2283513)
In short: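 Human HepaRG liver cells receive test chemicals in 0.5% DMSO for 48 h across an eight-point range topping at 100 uM. Expression changes in JUN are scored in both directions against the DMSO vehicle.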

[13] = read-out: Lipase C (LIPC), LIPC (gene 3990); test: LTEA_HepaRG_LIPC: Life Technologies and Expression Analysis (LTEA) Assay for Lipase C (LIPC) using HepaRG (AID 2283514)
In short: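 Differentiated human HepaRG cells in serum-free induction medium were exposed in duplicate for 48 h to eight concentrations (top 100 uM, half-log steps, 0.5% DMSO). LIPC mRNA was quantified by TaqMan qRT-PCR, normalized to ACTB, GAPDH and POLR2A, with bidirectional fitting versus DMSO.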

[14] = read-out: Lipoprotein lipase (LPL), LPL (gene 4023); test: LTEA_HepaRG_LPL: Life Technologies and Expression Analysis (LTEA) Assay for Lipoprotein lipase (LPL) using HepaRG (AID 2283515)
In short: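 Differentiated human HepaRG cells in serum-free induction medium were exposed in duplicate for 48 h to eight half-log concentrations (top 100 uM) in 0.5% DMSO. LPL mRNA was quantified by TaqMan qRT-PCR, normalized to ACTB, GAPDH and POLR2A.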

[15] = read-out: MicroRNA 122 (MIR122), gene 406906; test: LTEA_HepaRG_MIR122: Life Technologies and Expression Analysis (LTEA) Assay for MicroRNA 122 (MIR122) using HepaRG (AID 2283516); further: the transcript read is the microRNA miR-122
In short: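 HepaRG, 48 h exposure, 8-pt half-log from 100 uM, 0.5% DMSO; TaqMan qRT-PCR; bidirectional fit vs DMSO.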

[16] = read-out: MYC, MYC (gene 4609); test: LTEA_HepaRG_MYC: Life Technologies and Expression Analysis (LTEA) Assay for MYC using HepaRG (AID 2283518)
In short: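 HepaRG, ~100,000 cells/well, collagen I; 48 h plating; serum-free induction medium; 48 h dosing, duplicate, 100 uM top, half-log, 0.5% DMSO; total RNA → qRT-PCR MYC; gain/loss fit vs DMSO.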

[17] = read-out: matrix metalloproteinase-3 (MMP3), MMP3 (gene 4314); test: LTEA_HepaRG_MMP3: Life Technologies and Expression Analysis (LTEA) Assay for matrix metalloproteinase-3 (MMP3) using HepaRG (AID 2283519)
In short: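 Differentiated human HepaRG cells, plated 48 h on collagen I, were exposed in duplicate for 48 h in serum-free induction medium to eight half-log concentrations up to 100 uM in 0.5% DMSO. MMP3 mRNA was quantified by TaqMan qRT-PCR, normalised to ACTB, GAPDH and POLR2A.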

[18] = read-out: Paternally Expressed 10 (PEG10), PEG10 (gene 23089); test: LTEA_HepaRG_PEG10: Life Technologies and Expression Analysis (LTEA) Assay for Paternally Expressed 10 (PEG10) using HepaRG (AID 2283520);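 on AC50: PEG10 transcript by qRT-PCR normalised to ACTB GAPDH and POLR2A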
In short: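 Chemicals tested on HepaRG cells for 48 h, highest concentration 100 uM. PEG10 expression assessed by qRT-PCR relative to DMSO control.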

[19] = read-out: Nuclear factor NF-kappa-B p105 subunit (Homo sapiens) (UniProt P19838); test: LTEA_HepaRG_NFKB1: Life Technologies and Expression Analysis (LTEA) Assay for Nuclear Factor Kappa B Subunit 1 (NFKB1) using HepaRG (AID 2283521)
In short: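 Differentiated human HepaRG cells were exposed for 48 h in serum-free induction medium to eight concentrations (top 100 uM, half-log steps, 0.5% DMSO), in duplicate. NFKB1 mRNA was measured by TaqMan qRT-PCR, normalized to ACTB/GAPDH/POLR2A, and fitted bidirectionally against DMSO.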

[20] = read-out: matrix metalloproteinase-10 (MMP10), MMP10 (gene 4319); test: LTEA_HepaRG_MMP10: Life Technologies and Expression Analysis (LTEA) Assay for matrix metalloproteinase-10 (MMP10) using HepaRG (AID 2283517)
In short: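 HepaRG, collagen I, ~100,000 cells/well; serum-free induction medium; 48 h exposure, duplicate, 8-pt half-log to 100 uM, 0.5% DMSO. Readout: TaqMan qRT-PCR, normalized to ACTB/GAPDH/POLR2A; bidirectional fit vs DMSO.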

Measured: AC50

Hypoxia-inducible factor 1-alpha (Homo sapiens), sequence (Q16665 whole entry, looked up): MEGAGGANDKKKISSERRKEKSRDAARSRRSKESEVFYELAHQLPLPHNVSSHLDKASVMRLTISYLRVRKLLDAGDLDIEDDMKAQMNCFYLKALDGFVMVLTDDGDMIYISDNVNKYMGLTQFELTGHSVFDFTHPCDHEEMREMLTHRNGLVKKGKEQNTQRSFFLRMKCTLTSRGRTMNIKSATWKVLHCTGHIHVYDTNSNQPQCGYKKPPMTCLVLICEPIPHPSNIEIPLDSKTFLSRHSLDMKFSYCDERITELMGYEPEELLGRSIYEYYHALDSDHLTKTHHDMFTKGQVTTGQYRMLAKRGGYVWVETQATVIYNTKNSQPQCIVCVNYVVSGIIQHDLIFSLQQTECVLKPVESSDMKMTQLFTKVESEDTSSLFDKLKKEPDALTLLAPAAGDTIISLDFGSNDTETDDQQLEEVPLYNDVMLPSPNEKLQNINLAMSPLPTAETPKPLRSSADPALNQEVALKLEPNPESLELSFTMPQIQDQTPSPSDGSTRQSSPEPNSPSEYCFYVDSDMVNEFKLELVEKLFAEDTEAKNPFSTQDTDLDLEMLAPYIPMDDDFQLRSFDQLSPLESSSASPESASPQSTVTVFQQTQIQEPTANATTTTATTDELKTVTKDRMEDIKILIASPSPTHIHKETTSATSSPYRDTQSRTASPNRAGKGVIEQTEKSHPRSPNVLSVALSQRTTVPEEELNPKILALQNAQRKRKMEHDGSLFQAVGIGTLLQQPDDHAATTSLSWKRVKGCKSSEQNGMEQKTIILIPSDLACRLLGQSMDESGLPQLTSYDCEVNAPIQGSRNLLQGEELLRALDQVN
Nuclear factor NF-kappa-B p105 subunit (Homo sapiens), sequence (P19838 whole entry, looked up): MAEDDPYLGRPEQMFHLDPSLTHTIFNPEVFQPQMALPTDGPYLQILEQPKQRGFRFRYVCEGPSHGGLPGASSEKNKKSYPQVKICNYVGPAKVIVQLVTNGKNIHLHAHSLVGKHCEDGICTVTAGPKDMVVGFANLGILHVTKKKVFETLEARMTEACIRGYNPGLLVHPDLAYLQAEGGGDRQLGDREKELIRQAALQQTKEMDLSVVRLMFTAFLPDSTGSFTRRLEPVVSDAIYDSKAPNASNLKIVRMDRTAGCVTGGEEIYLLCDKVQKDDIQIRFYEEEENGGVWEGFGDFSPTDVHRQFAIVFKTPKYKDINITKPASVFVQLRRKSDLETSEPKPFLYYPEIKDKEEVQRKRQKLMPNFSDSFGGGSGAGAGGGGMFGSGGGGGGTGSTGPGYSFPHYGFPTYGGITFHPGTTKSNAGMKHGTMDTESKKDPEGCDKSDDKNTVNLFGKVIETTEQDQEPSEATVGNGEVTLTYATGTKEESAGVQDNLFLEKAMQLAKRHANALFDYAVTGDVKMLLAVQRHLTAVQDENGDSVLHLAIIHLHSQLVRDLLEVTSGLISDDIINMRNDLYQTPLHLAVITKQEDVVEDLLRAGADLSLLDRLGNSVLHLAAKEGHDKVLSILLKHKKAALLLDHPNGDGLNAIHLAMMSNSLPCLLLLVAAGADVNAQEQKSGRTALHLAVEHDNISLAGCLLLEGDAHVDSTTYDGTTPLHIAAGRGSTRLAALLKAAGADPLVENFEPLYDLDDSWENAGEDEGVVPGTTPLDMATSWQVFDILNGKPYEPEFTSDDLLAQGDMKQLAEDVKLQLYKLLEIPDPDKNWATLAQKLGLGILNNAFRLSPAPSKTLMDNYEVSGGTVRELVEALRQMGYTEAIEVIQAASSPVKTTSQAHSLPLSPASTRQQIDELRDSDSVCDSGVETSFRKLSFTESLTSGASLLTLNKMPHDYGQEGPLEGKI

Cc1ccc2oc(CN(Cc3ccccc3)C(=O)Nc3c(F)cc(F)cc3F)c(-c3ccc(Cl)cc3)c2c1
inactive: [1] | [2] | [4] | [6] | [8] | [9] | [10] | [11] | [12] | [15] | [17] | [18] | [19]
active: [3] 44.2 µM | [5] 30.2 µM | [7] 70.8 µM | [13] 44.2 µM | [14] 56.4 µM | [16] 44.2 µM

CN(C)C(=O)C1(N2CCCCC2)CCN(CC[C@@]2(c3ccc(Cl)c(Cl)c3)CN(C(=O)c3ccccc3)CCO2)CC1
active: [1] 15.2 µM | [2] 33.1 µM | [3] 68.6 µM | [5] 90.9 µM | [6] 47.2 µM | [7] 21.6 µM | [8] 22.1 µM | [10] 14.9 µM | [12] 31 µM | [14] 24.8 µM | [15] 10.9 µM | [16] 21.4 µM | [19] 80.3 µM
inactive: [4] | [9] | [11] | [13] | [17] | [18]

COc1ccc2cc(S(=O)(=O)N[C@H](CC(=O)N[C@H](Cc3ccc(CN4[C@H](C)CCC[C@@H]4C)cc3)C(=O)N(C)C(C)C)c3ccc4c(c3)OCO4)ccc2c1
active: [1] 82.6 µM | [2] 75.5 µM | [4] 19.9 µM | [5] 21.2 µM | [6] 12 µM | [7] 13 µM | [8] 30.9 µM | [9] 82.5 µM | [10] 19.7 µM | [11] 12 µM | [12] 57.8 µM | [14] 24.1 µM | [15] 11.4 µM | [20] 24.3 µM | [16] 24.7 µM | [18] 11.5 µM | [19] 31.2 µM
inactive: [3] | [13] | [17]

O=c1[nH]sc2ccccc12
inactive: [1] | [2] | [3] | [4] | [5] | [6] | [7] | [8] | [9] | [10] | [11] | [12] | [13] | [14] | [15] | [20] | [16] | [17] | [18] | [19]

O=C(O)Cc1cc(I)c(Oc2ccc(O)c(I)c2)c(I)c1
inactive: [15] | [17]
active: [1] 79.7 µM | [3] 77.1 µM | [4] 66.8 µM | [5] 93.7 µM | [6] 64.4 µM | [7] 71.1 µM | [8] 80.4 µM | [9] 42.7 µM | [10] 64.3 µM | [11] 0.631 µM | [12] 80.7 µM | [13] 88.5 µM | [14] 65.7 µM | [16] 91.3 µM | [18] 0.558 µM | [19] 71.8 µM

CCCCOC(=O)CC(CC(=O)OCCCC)(OC(C)=O)C(=O)OCCCC
inactive: [1] | [2] | [3] | [4] | [5] | [6] | [7] | [8] | [9] | [10] | [11] | [12] | [13] | [14] | [15] | [16] | [17] | [18] | [19]
